Records with an inconclusive call do not appear. Unmarked numbers belong to inactive results. Activity calls are given as the source filed them. The call rests on the fitted dose curve; in most records, active means well fitted curve in the direction sought with a large enough effect; inconclusive means small, poorly fitted or top-dose-only effect, or another doubt; inactive means no such curve, though single readings can be large; an effect the other way counts as inactive or inconclusive.

Usually viability stands for a read-out of living cells in per cent, often relative to untreated cells.

The nature of assay [1]: BET inhibitor-based combinations targeting novel dependencies in MECOM-rearranged (r) AML: SET-2 cell line (AID 2202231). Further: nearly all actives have a fitted effect of over 35% in size.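 On viability: plate controls were DMSO treated cells for no effect and wells without cells for full effect.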 Conditions: SET-2 AML cells viability, CellTiter-Glo luminescence, 48 h; viability: active compounds read low, concentration not given here. A digest of the protocol: (§1)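 AML cell lines seeded at 500 cells/well, treated with 11-point dose curves for 48 h. Viability by CellTiter-Glo luminescence, normalised to DMSO and empty wells; activity expressed as AUC and per-cell-line Z-transformed AUC.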

The nature of assay [2]: BET inhibitor-based combinations targeting novel dependencies in MECOM-rearranged (r) AML: OCI-AML3 cell line (AID 2202232). Further: nearly all actives have a fitted effect of over 35% in size.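 On viability (% of control): plate controls were DMSO vehicle wells for no effect and wells without cells for full effect.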 Conditions: CellTiter-Glo luminescence, 48 h; Potency: OCI-AML3 viability; series mostly up to 46 µM. The procedure, abridged: as §1
Background: Cellular ATP, detected with luciferase, serves as a proxy for viable cell number.

Assay [3] in a line: BET inhibitor-based combinations targeting novel dependencies in MECOM-rearranged (r) AML: MV-4-11 cell line (AID 2202233). Further: nearly all actives have a fitted effect of over 45% in size.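 On viability, % of control: plate controls were DMSO for no effect and blank wells for full effect.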 Particulars: MV-4-11 AML viability, CellTiter-Glo luminescence, 48 h; series mostly up to 46 µM. A digest of the protocol:
(§2)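 Cells at 500/well were exposed for 48 hr to MIPE v5.0 drugs as 11-point dose curves. Viability was read by CellTiter-Glo luminescence and normalized to DMSO and empty-well controls. Activity was expressed as AUC and per-cell-line Z-AUC.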

The nature of assay [4]: BET inhibitor-based combinations targeting novel dependencies in MECOM-rearranged (r) AML: HNT-34 cell line (AID 2202234). Further: nearly all actives have a fitted effect of over 35% in size.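 On viability (% of control): plate controls were vehicle wells for no effect and cell-free wells for full effect.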 Conditions: HNT-34 AML viability, CellTiter-Glo luminescence, 48 h; series mostly up to 46 µM. A digest of the protocol: as §2
Assay [5] can be described thus: BET inhibitor-based combinations targeting novel dependencies in MECOM-rearranged (r) AML: UCSD-AML1 cell line (AID 2202235). Further: nearly all actives have a fitted effect of over 40% in size.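 On viability (% of control): plate controls were DMSO vehicle wells for no effect and blank wells for full effect.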 Conditions: UCSD-AML1 AML cells viability, CellTiter-Glo, 48 h; series mostly up to 46 µM. A digest of the protocol: as §2
Assay [6] can be described thus: BET inhibitor-based combinations targeting novel dependencies in MECOM-rearranged (r) AML: AML-191 cell line (AID 2202236; further: nearly all actives have a fitted effect of over 35% in size;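 on viability (% of control): plate controls were vehicle wells for no effect and wells without cells for full effect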). Conditions: AML-191 viability, CellTiter-Glo luminescence, 48 h; series mostly up to 46 µM. The procedure, abridged: as §1
Assay [7] in a line: BET inhibitor-based combinations targeting novel dependencies in MECOM-rearranged (r) AML: AML-194 cell line (AID 2202237; further: nearly all actives have a fitted effect of over 40% in size;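 on viability (% of control): plate controls were vehicle wells for no effect and wells without cells for full effect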). Particulars: AML-194 (MECOM-r AML) viability, CellTiter-Glo, 48 h; series mostly up to 46 µM. A digest of the protocol:
as §1
Potency means the concentration at half of the fitted maximal effect.

As to `CCC(=O)NCC[C@@H]1CCc2ccc3c(c21)CCO3`, the viability in assay [1] was 114%. Also, the Potency result in assay [2], in assay [3], in assay [4], in assay [5], in assay [6] and in assay [7] was “inactive” throughout.

With `CC(C)(C)C(=O)OCOP(=O)(COCCn1cnc2c(N)ncnc21)OCOC(=O)C(C)(C)C`, the Potency is 4680 nM (active) in assay [1]; 525 nM (active) in assay [2]; 209 nM (active) in assay [3]; 2630 nM (active) in assay [4]; 1860 nM (active) in assay [5]; 1660 nM (active) in assay [6]. Moreover, the Potency in assay [7] is 2950 nM (active).

Regarding `CN1CCC(c2c(O)cc(O)c3c(=O)cc(-c4ccccc4Cl)oc23)C1CO` (stereo unspecified), the Potency is 1320 nM (active) in assay [1]; 742 nM (active) in assay [2]; 934 nM (active) in assay [3]; 833 nM (active) in assay [4]; 1050 nM (active) in assay [5]; 662 nM (active) in assay [6]. Moreover, in assay [7], the Potency is 1050 nM (active).

Take `CC(=O)c1ccc2c(c1)c1cc(C(C)=O)ccc1n2CCNC(C)C`: the Potency in assay [1] is 1180 nM (active); in assay [2], 1050 nM (active); in assay [3], 525 nM (active); in assay [4], 1320 nM (active); in assay [5] it was 833 nM (active); in assay [6], 833 nM (active). In addition, the Potency in assay [7] is 1320 nM (active).

Consider Ac-PHSCN-NH2, for which the viability in assay [1] was 109%. For the same compound, the Potency entry in assay [2], in assay [3], in assay [4], in assay [5], in assay [6] and in assay [7] was “inactive” each time.

For the compound `C=C1C(=O)O[C@@H]2[C@H]3O[C@]3(C)CC/C=C(\C)CC[C@@H]12`, the Potency in assay [1] was 11800 nM (active); in assay [2], 6610 nM (active); in assay [3] it was 5250 nM (active); in assay [4], 7420 nM (active); in assay [5] it was 10500 nM (active); in assay [6], 9340 nM (active). For the same compound, the Potency in assay [7] is 11800 nM (active).

On to `CC(C)(S)[C@@H](N)C(=O)O`, for which the viability in assay [1] is 116%. The viability (% of control) in assay [2] is 118% [at 5.12 µM]; in assay [4], 108% [at 5.12 µM]; in assay [5] it was 112% [at 5.12 µM]; in assay [6] it was 111% [at 5.12 µM]; in assay [7], 114% [at 5.12 µM]. Further, in assay [3], the viability, % of control is 125% [at 5.12 µM].

`CO[C@H]1/C=C\C=C(\C)C(=O)NC2=CC(=O)C(NCCN(C)C)=C(C[C@@H](C)C[C@H](OC)[C@H](O)[C@@H](C)/C=C(/C)[C@@H]1OC(N)=O)C2=O`: the Potency is 2950 nM (active) in assay [1]; 118 nM (active) in assay [2]; 29.5 nM (active) in assay [3]; 417 nM (active) in assay [4]; 296 nM (active) in assay [5]; 1050 nM (active) in assay [6]. Further, in assay [7], the Potency is 662 nM (active).

In the case of `C[C@H]1[C@H](C)CC[C@]2(C(=O)O)CC[C@]3(C)C(=CC[C@@H]4[C@@]5(C)CC[C@H](O)C(C)(C)[C@@H]5CC[C@]43C)[C@H]12`, in assay [1], the viability is 102%. Also, the Potency result in assay [2], in assay [3], in assay [4], in assay [5], in assay [6] and in assay [7] was “inactive” in each case.

As for `C=CC(=O)Nc1cccc(Oc2nc(Nc3ccc(N4CCN(C)CC4)cc3)nc3ccsc23)c1`, the Potency in assay [1] is 26300 nM (active); in assay [2] it was 10500 nM (active); in assay [3] it was 8330 nM (active); in assay [4], 8330 nM (active); in assay [5] it was 9340 nM (active); in assay [6], 23500 nM (active). In assay [7], the Potency was 14800 nM (active).

For `C/C=C/C/C=C/CCC(=O)[C@H]1O[C@H]1C(N)=O`, the Potency in assay [1] is 20900 nM (active); in assay [2] it was 11800 nM (active); in assay [3], 20900 nM (active); in assay [4] it was 14800 nM (active); in assay [5] it was 20900 nM (active); in assay [7], 26300 nM (active).

Turning to `CCC[C@H](NC(=O)/C(C#N)=C/c1cccc(Br)n1)c1ccccc1`, the Potency is 4170 nM (active) in assay [1]; 3320 nM (active) in assay [2]; 2950 nM (active) in assay [3]; 2950 nM (active) in assay [4]; 3720 nM (active) in assay [6]; 7420 nM (active) in assay [7].

`C[C@@]12C(=O)OC(=O)[C@]1(C)[C@H]1CC[C@@H]2O1`: the Potency in assay [1] is 4170 nM (active); in assay [2], 3720 nM (active); in assay [3], 3320 nM (active); in assay [4], 2950 nM (active); in assay [5], 7420 nM (active); in assay [7], 2630 nM (active).

As for `CN1CCN(c2ccc3nc(-c4cc(C(C)(C)C)c(OCCCC(=O)NCCCN=[N+]=[N-])c(C(C)(C)C)c4)[nH]c3c2)CC1`, the Potency in assay [1] was 10500 nM (active); in assay [2], 10500 nM (active); in assay [3] it was 7420 nM (active); in assay [4] it was 9340 nM (active); in assay [6], 9340 nM (active); in assay [7], 8330 nM (active).

`COCCn1c2c([n+](Cc3cnccn3)c1C)C(=O)c1ccccc1C2=O`: the Potency is 1180 nM (active) in assay [1]; 52.5 nM (active) in assay [2]; 66.1 nM (active) in assay [3]; 166 nM (active) in assay [4]; 148 nM (active) in assay [6]; 186 nM (active) in assay [7].

As for `CCCNC(=O)c1cn2ncnc(Nc3cc(C(=O)NC4CC4)ccc3C)c2c1C`, the viability in assay [1] is 99.9%. Moreover, the Potency result in assay [2], in assay [3], in assay [4], in assay [6] and in assay [7] was “inactive” throughout.

`CCCS(=O)(=O)c1nc(NC2CC2)cc(-c2ccc3c(ccn3C3CC(C)(C)NC(C)(C)C3)c2)n1`: the Potency in assay [1] is 2210 nM (active); in assay [2], 2780 nM (active); in assay [3], 2480 nM (active); in assay [4], 3120 nM (active); in assay [6], 3120 nM (active).

For the origin of these results see PubChem BioAssay (NCATS).
